# Inconclusive results are not listed. Some structures have more than one record in an assay (separate samples or runs), and their calls can disagree. Active and inactive are the calls of the source. The calls were made as follows: active = hit-call score of the fitted dose curve at least 0.9, where 1 is the maximum; inconclusive = response in the unintended direction; inactive = score below 0.9.
# Molecular target: rat Neonicotinoid receptor (NNR), Chrna7 (gene 25302) (UniProt Q05941)
# Assay: NVS_LGIC_rNNR_BungSens: NovaScreen (NVS) Ligand-Gated Ion Channel Assay for rat Neonicotinoid receptor (NNR) (AID 2283315)
# Summary of the method: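 Rat cortical membrane preparation incubated 2.5 h with tritiated or iodinated radioligand and test chemical. Bound radioactivity was filtered and counted by scintillation, and displacement was analysed against DMSO.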
# Sequence of rat Neonicotinoid receptor (NNR), Chrna7 (gene 25302) (Q05941 whole entry, looked up): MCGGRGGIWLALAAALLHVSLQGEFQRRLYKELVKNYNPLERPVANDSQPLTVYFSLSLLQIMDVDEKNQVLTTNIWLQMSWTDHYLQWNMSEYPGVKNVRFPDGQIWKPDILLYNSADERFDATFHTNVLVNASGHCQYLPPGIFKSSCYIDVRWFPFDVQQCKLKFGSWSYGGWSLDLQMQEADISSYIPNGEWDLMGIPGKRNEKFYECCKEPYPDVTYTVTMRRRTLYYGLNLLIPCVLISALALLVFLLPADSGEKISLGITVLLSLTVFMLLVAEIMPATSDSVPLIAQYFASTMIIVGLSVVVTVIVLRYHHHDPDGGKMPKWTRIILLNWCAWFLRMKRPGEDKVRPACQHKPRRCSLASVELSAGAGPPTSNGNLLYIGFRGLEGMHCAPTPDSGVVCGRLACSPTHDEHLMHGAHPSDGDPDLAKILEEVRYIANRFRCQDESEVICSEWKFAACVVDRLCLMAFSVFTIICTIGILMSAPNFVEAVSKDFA
SMILES,outcome,AC50
O=c1cccc[nH]1,inactive,
c1ccc(C[P+](c2ccccc2)(c2ccccc2)c2ccccc2)cc1,,25 µM (active)
Nc1c(Br)cc([N+](=O)[O-])cc1Br,inactive,
CCN(CC)c1ccc2c(c1)Oc1cc(N(CC)CC)ccc1C21OC(=O)c2ccccc21,,3.48 µM (active)

# Molecular target: Sodium channel protein type 1 subunit alpha (Rattus norvegicus) (UniProt P04774)
# Assay: NVS_IC_rNaCh_site2: NovaScreen (NVS) Ion Channel Assay for rat Sodium Channel, Site 2 (NaCh) (AID 2283322);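 also: hit means loss of radioligand binding signal relative to DMSO so AC50 marks displacement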
# Summary of the method: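 Initial duplicate single-point testing at 25 uM, followed by concentration-response runs for actives. Binding of radioligand to rat forebrain membranes quantified after 1 h via filter-based radiodetection.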
SMILES,outcome,AC50
Brc1ccccn1,inactive,
O=C1OC(=O)c2ccc3c4c(ccc1c24)C(=O)OC3=O,inactive,
COc1ccccc1C=O,inactive,
Oc1ccc(C2(c3ccc(O)c(C4CCCCC4)c3)CCCCC2)cc1C1CCCCC1,inactive,
c1ccc(C[P+](c2ccccc2)(c2ccccc2)c2ccccc2)cc1,,5.54 µM (active)
CC(C)(C)c1cc(CCC(=O)NCCCCCCNC(=O)CCc2cc(C(C)(C)C)c(O)c(C(C)(C)C)c2)cc(C(C)(C)C)c1O,inactive,
CC(=O)c1ccccc1N,,1.65 µM (active)
CCCC(=O)OCC(COC(=O)CCC)OC(=O)CCC,inactive,
CCN(CC)c1ccc2c(c1)Oc1cc(N(CC)CC)ccc1C21OC(=O)c2ccccc21,inactive,
O=C=NCc1cccc(CN=C=O)c1,inactive,

# Molecular target: rat Thyrotropin Releasing Hormone Receptor (TRH), Trhr (gene 25570) (UniProt Q01717)
# Sequence (Q01717 whole entry, looked up): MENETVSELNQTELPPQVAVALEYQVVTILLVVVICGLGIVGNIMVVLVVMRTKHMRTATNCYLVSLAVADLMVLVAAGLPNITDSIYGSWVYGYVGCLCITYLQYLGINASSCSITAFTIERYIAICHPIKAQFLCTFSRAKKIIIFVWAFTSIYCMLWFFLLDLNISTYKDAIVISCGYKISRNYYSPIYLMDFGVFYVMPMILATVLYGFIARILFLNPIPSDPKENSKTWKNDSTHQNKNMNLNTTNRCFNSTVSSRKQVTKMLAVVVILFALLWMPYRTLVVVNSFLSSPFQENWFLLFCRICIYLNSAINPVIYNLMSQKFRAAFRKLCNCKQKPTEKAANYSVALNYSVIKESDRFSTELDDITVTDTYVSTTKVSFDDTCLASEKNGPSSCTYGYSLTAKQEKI
# Assay: NVS_GPCR_rTRH: NovaScreen (NVS) G Protein-Coupled Receptor Assay for rat Thyrotropin Releasing Hormone Receptor (TRH) (AID 2283329);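 also: hit means lower bound tracer signal versus DMSO baseline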
# Summary of the method: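 Rat forebrain membranes; radioligand displacement at TRH receptor by filter-based scintillation counting, read 4 h after dosing. Duplicate single-point screen at 25 uM, actives rerun in concentration series; loss of signal relative to DMSO.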
row,SMILES,outcome
1,Cc1ccc([N+](=O)[O-])c(C)c1,inactive
2,CC(C)(C)c1cc(Cc2cc(C(C)(C)C)c(O)c(C(C)(C)C)c2)cc(C(C)(C)C)c1O,inactive
3,C[C@]12CC[C@H]3C(=CCc4cc(O)ccc43)[C@@H]1CCC2=O,inactive
4,CCN=c1cc2oc3cc(NCC)c(C)cc3c(-c3ccccc3C(=O)OCC)c-2cc1C,inactive
5,CCCCCCCC/C=C\CCCCCCCC(=O)OCC(O)CO (centres undefined),inactive
6,CCCCOC(=O)[C@H](C)O,inactive
7,CCCCOC(=O)C(C)O (centres undefined),inactive
8,CCC(Cc1c(I)cc(I)c(N)c1I)C(=O)O (centres undefined),inactive
9,CCN=C1C=CC(=C(c2ccc(N(CC)CC)cc2)c2ccc(N(CC)CC)cc2)c2ccccc21,inactive
10,COCCOCCC[Si](C)(O[Si](C)(C)C)O[Si](C)(C)C,inactive
11,O=C(c1ccccc1)c1ccc(O)cc1O,inactive

# Molecular target: human Peripheral-type Benzodiazepine Receptor (PBR), TSPO (gene 706) (UniProt P30536)
# Sequence (P30536 whole entry, looked up): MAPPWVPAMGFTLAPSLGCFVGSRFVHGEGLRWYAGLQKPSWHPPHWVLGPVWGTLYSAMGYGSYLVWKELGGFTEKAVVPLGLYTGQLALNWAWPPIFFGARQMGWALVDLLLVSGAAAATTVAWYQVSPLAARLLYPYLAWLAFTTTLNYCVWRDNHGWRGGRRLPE
# Assay: NVS_MP_hPBR: NovaScreen (NVS) Membrane Protein Assay for human Peripheral-type Benzodiazepine Receptor (PBR) (AID 2283331);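 also: hits reduce radioligand binding relative to DMSO baseline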
# Summary of the method: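 Using human colon-derived membranes, this one-endpoint binding test reads radioligand loss by scintillation after 1 h. Screening started at 25 uM in duplicate, with positive and negative controls on every plate, and actives moved to dose series.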
SMILES,AC50,outcome
O=C1c2c(O)ccc(Nc3ccc(CCO)cc3)c2C(=O)c2c([N+](=O)[O-])ccc(O)c21,9.9 µM (active),
CCN=c1cc2oc3cc(NCC)c(C)cc3c(-c3ccccc3C(=O)OCC)c-2cc1C,0.443 µM (active),
CCCCCCCC/C=C\CCCCCCCC(=O)OCC(O)CO (centres undefined),25 µM (active),
CCN(CC)c1ccc(C=O)c(O)c1,,inactive
CCCC(=O)OCC(COC(=O)CCC)OC(=O)CCC,,inactive
CCN=C1C=CC(=C(c2ccc(N(CC)CC)cc2)c2ccc(N(CC)CC)cc2)c2ccccc21,0.0669 µM (active),
CCN(CC)c1ccc2c(c1)Oc1cc(N(CC)CC)ccc1C21OC(=O)c2ccccc21,,inactive
O=C=NCc1cccc(CN=C=O)c1,4.21 µM (active),
CCCCCCCCCCCCCC[P+](CCCC)(CCCC)CCCC,3.52 µM (active),
Cc1ccc(S(=O)(=O)C(I)I)cc1,23.2 µM (active),

# Molecular target: human Androgen Receptor (AR), AR (gene 367) (UniProt P10275)
# Sequence (P10275 whole entry, looked up): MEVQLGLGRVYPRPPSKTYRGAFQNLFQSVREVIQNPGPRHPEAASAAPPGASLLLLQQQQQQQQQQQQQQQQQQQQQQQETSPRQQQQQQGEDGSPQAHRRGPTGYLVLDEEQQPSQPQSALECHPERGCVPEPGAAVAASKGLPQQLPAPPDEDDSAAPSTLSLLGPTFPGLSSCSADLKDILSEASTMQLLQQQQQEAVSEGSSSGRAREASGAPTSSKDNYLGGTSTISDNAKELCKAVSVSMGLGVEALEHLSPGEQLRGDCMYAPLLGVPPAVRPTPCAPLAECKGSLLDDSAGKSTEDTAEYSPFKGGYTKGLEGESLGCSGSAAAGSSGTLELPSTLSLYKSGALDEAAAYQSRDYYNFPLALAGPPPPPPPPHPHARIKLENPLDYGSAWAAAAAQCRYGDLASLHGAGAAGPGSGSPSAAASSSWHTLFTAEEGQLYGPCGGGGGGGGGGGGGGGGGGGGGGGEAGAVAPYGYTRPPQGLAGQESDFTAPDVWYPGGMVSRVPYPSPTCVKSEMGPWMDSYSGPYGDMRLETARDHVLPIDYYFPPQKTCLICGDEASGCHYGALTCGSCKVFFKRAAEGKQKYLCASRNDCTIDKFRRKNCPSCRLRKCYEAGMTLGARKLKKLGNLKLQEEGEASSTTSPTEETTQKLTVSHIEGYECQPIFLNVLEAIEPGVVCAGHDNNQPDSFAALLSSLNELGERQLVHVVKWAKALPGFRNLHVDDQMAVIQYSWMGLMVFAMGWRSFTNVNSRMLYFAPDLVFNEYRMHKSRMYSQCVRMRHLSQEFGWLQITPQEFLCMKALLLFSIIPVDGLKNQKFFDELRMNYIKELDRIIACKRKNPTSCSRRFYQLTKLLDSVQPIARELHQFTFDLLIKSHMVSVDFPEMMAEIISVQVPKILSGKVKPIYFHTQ
# Assay: NVS_NR_hAR: NovaScreen (NVS) Nuclear Receptor Binding Assay for human Androgen Receptor (AR) (AID 2283332)
# Experimental: NVS_NR_hAR is a biochemical, single-readout assay that uses extracted gene-proteins from LnCAP in a cell-free assay. Measurements were taken 20 hours after chemical dosing in a 96-well plate.NVS_NR_hAR is one of one assay component(s) measured or calculated from the NVS_NR_hAR assay. It is designed to make measurements of radioligand binding, a form of binding reporter, as detected with scintillation counting signals by Lysate-based radiodetection technology.Data from the assay component NVS_NR_hAR was analyzed into 1 assay endpoint. This assay endpoint, NVS_NR_hAR, was analyzed in the positive analysis fitting direction relative to DMSO as the negative control and baseline of activity. Using a type of binding reporter, loss-of-signal activity can be used to understand changes in the binding as they relate to the gene AR. Furthermore, this assay endpoint can be referred to as a primary readout, because the performed assay has only produced 1 assay endpoint. To generalize the intended target to other relatable targets, this assay endpoint is annotated to the nuclear receptor intended target family, where the subfamily is steroidal.
# Binding assays used specific radioligands (tritiated, iodinated) with non-radioactive competitive displacement ligands in agonist or antagonist protocols (as indicated) and various reference compounds and inhibitors to titrate specific binding to receptors and transporters. Most enzyme assays (CYPs, kinases, phosphatases, proteases, HDACs) used recombinant protein and specific substrates (fluorescence mostly, some colorimetric and radioactive) and inhibitors, followed by a biochemical separation of substrate and product. All assays for the biochemical HTS were initially run in duplicate at a single concentration (10 uM for CYP450 assays and 25 uM for all others). […] Each assay was run with positive and negative controls, and concurrent controls on every plate. The follow-up (secondary) screen tested active chemical-pairs in concentration series, as well as a few additional assays not tested in the primary screen, some selected negative inactives, and several cases re-run in the concentration series for confirmatory purposes.
row,SMILES,AC50
1,O=C1c2c(O)ccc(Nc3ccc(CCO)cc3)c2C(=O)c2c([N+](=O)[O-])ccc(O)c21,13.8 µM (active)
2,C[C@]12CC[C@H]3C(=CCc4cc(O)ccc43)[C@@H]1CCC2=O,0.661 µM (active)
3,CCN(CC)c1ccc(C=O)c(O)c1,3.82 µM (active)

# Molecular target: rat Peripheral-type Benzodiazepine Receptor (PBR), Tspo (gene 24230) (UniProt P16257)
# Sequence (P16257 whole entry, looked up): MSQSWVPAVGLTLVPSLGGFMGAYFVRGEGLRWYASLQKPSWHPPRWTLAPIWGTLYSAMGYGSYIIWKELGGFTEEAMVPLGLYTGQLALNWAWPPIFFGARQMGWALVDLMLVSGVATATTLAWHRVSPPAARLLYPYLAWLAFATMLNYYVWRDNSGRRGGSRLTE
# Assay: NVS_MP_rPBR: NovaScreen (NVS) Membrane Protein Assay for rat Peripheral-type Benzodiazepine Receptor (PBR) (AID 2283335)
# Summary of the method: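 Single-concentration duplicate screening at 25 uM preceded concentration-series retesting of actives. Binding of a specific radioligand to rat kidney membrane PBR was read by filtration radiodetection after 1 h, with plate-wise positive and negative controls.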
SMILES,AC50,outcome
O=C1c2c(O)ccc(Nc3ccc(CCO)cc3)c2C(=O)c2c([N+](=O)[O-])ccc(O)c21,2.38 µM (active),
CCN=c1cc2oc3cc(NCC)c(C)cc3c(-c3ccccc3C(=O)OCC)c-2cc1C,5.08 µM (active),
CCN(CC)c1ccc(C=O)c(O)c1,,inactive
CCN=C1C=CC(=C(c2ccc(N(CC)CC)cc2)c2ccc(N(CC)CC)cc2)c2ccccc21,0.185 µM (active),
CCCCCCCCCCCCCC[P+](CCCC)(CCCC)CCCC,12.2 µM (active),
Cc1ccc(S(=O)(=O)C(I)I)cc1,7.18 µM (active),
O=C(c1ccccc1)c1ccc(O)cc1O,,inactive

# Molecular target: bovine Estrogen Receptor (ER), ESR1 (gene 407238) (UniProt P49884)
# Sequence (P49884 whole entry, looked up): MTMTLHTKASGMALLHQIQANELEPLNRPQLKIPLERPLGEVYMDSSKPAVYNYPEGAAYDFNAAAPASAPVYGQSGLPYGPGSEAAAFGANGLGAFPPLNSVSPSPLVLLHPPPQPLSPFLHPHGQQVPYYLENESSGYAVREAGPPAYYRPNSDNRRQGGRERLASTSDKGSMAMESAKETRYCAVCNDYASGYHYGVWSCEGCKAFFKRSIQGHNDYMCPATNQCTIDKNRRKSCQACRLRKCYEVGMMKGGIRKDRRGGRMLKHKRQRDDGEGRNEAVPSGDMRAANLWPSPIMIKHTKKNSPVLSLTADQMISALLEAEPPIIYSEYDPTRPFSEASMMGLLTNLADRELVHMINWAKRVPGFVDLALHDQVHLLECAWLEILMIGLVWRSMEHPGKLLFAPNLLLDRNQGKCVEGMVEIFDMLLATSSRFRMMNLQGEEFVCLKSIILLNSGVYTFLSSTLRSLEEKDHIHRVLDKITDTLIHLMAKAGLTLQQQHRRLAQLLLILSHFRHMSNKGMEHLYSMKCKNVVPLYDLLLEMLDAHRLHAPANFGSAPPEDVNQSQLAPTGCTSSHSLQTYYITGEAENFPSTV
# Assay: NVS_NR_bER: NovaScreen (NVS) Nuclear Receptor Binding Assay for bovine Estrogen Receptor (ER) (AID 2283345);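 also: actives lower the bound radioligand count which means they displace the ER ligand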
# Summary of the method: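 Cell-free radioligand binding with bovine uterine membrane extracts, read 18 hours after dosing by scintillation counting. Loss of signal versus DMSO baseline indicates displacement. Primary screen run in duplicate at 25 uM, actives followed in concentration series.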
SMILES,AC50,outcome
C[C@]12CC[C@H]3C(=CCc4cc(O)ccc43)[C@@H]1CCC2=O,0.0129 µM (active),
CCN=c1cc2oc3cc(NCC)c(C)cc3c(-c3ccccc3C(=O)OCC)c-2cc1C,8.97 µM (active),
CCC(Cc1c(I)cc(I)c(N)c1I)C(=O)O (centres undefined),,inactive
CCCCCCCCCCCCCC[P+](CCCC)(CCCC)CCCC,38.3 µM (active),
O=C(c1ccccc1)c1ccc(O)cc1O,8.41 µM (active),

# Molecular target: chimpanzee Androgen Receptor (AR), AR (gene 747460) (UniProt O97775)
# Sequence (O97775 whole entry, looked up): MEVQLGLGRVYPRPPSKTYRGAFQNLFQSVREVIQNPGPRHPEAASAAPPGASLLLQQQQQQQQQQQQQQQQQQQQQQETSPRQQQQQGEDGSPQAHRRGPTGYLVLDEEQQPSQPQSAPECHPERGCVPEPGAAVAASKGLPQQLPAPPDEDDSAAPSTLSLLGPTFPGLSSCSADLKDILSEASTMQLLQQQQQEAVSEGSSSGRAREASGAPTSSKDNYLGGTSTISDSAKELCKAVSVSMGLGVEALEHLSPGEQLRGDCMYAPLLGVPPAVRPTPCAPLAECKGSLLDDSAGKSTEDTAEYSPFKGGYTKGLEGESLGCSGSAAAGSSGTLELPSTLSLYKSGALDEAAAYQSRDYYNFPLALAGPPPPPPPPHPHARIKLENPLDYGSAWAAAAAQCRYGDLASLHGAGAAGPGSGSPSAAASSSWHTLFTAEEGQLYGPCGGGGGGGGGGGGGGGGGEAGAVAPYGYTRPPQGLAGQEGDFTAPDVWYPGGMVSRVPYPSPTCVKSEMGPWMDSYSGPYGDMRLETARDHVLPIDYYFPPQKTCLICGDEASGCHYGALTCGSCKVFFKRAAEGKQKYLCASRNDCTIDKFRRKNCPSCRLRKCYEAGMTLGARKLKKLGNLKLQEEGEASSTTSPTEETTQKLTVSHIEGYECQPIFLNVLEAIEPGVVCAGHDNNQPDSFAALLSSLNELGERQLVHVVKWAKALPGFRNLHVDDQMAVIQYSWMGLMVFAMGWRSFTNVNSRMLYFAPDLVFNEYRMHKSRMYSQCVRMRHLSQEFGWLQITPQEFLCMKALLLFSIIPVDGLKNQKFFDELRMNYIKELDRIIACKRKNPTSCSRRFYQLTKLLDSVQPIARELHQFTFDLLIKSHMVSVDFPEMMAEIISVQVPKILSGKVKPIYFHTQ
# Assay: NVS_NR_cAR: NovaScreen (NVS) Nuclear Receptor Binding Assay for chimpanzee Androgen Receptor (AR) (AID 2283346)
# Summary of the method: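 Cell-free radioligand displacement using receptor protein extracted from Sf9/Sf21 cells; bound radioligand measured by scintillation counting 72 hours after chemical dosing. Loss of signal versus DMSO baseline indicates binding; primary screen single-concentration in duplicate at 25 uM, actives followed in concentration series.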
SMILES,outcome,AC50
O=C1c2c(O)ccc(Nc3ccc(CCO)cc3)c2C(=O)c2c([N+](=O)[O-])ccc(O)c21,inactive,
C[C@]12CC[C@H]3C(=CCc4cc(O)ccc43)[C@@H]1CCC2=O,inactive,5.87 µM (active)
CCCCCCCC/C=C\CCCCCCCC(=O)OCC(O)CO (centres undefined),inactive,
CCN(CC)c1ccc(C=O)c(O)c1,,0.298 µM (active)
CCN=C1C=CC(=C(c2ccc(N(CC)CC)cc2)c2ccc(N(CC)CC)cc2)c2ccccc21,,3.61 µM (active)
CCCCCCCCCCCCCC[P+](CCCC)(CCCC)CCCC,,23.1 µM (active)
O=C(c1ccccc1)c1ccc(O)cc1O,inactive,9.97 µM (active)
